Reference: PubChem BioAssay AID1159580 (chemical genetic matrix, 2015)
Out of some 5,500 compounds screened, about 2,000 (36%) were called active. Another 18% or so got no clear call; they are omitted. No stated cut-off is given here; in the data, active means normalized growth mostly below about 0.91 (no sharp cut-off); inconclusive means no clear call, values can overlap the other calls; inactive means mostly above about 0.92. The list shows a part of the results.

Test: chemical genetic growth profiling, strain panel (AID 1159580);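 further: tested at 20 µM; growth read once vehicle control cultures reached saturation at 30 °C; 1 = growth at the plate median or of vehicle wells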
Conditions: growth OD
[1] = S. cerevisiae deletion strains, locus YAL013W, strain DEP1, stronger effect = lower value
[2] = S. cerevisiae deletion strains, locus YBR229C, strain ROT2, stronger effect = lower value
[3] = S. cerevisiae deletion strains, locus YCL061C, strain MRC1, stronger effect = lower value
[4] = S. cerevisiae deletion strains, locus YDL101C, strain DUN1, stronger effect = lower value
[5] = S. cerevisiae deletion strains, locus YDR150W, strain NUM1, stronger effect = lower value
[6] = S. cerevisiae deletion strains, locus YEL061C, strain CIN8, stronger effect = lower value
[7] = S. cerevisiae deletion strains, locus YGR078C, strain PAC10, stronger effect = lower value
[8] = S. cerevisiae deletion strains, locus YHR030C, strain SLT2, stronger effect = lower value
[9] = S. cerevisiae deletion strains, locus YHR087W, strain rtc3, stronger effect = lower value
[10] = S. cerevisiae deletion strains, locus YJL187C, strain SWE1, stronger effect = lower value
[11] = S. cerevisiae deletion strains, locus YJR043C, strain POL32, stronger effect = lower value
[12] = S. cerevisiae deletion strains, locus YJR075W, strain HOC1, stronger effect = lower value
[13] = S. cerevisiae deletion strains, locus YKL190W, strain CNB1, stronger effect = lower value
[14] = S. cerevisiae deletion strains, locus YLR039C, strain RIC1, stronger effect = lower value
[15] = S. cerevisiae deletion strains, locus YLR058C, strain SHM2 (second series), stronger effect = lower value
[16] = S. cerevisiae deletion strains, locus YLR085C, strain ARP6, stronger effect = lower value
[17] = S. cerevisiae deletion strains, locus YLR262C, strain YPT6, stronger effect = lower value
[18] = S. cerevisiae deletion strains, locus YML094W, strain GIM5, stronger effect = lower value
[19] = S. cerevisiae deletion strains, locus YMR219W, strain ESC1, stronger effect = lower value
[20] = S. cerevisiae deletion strains, locus YMR263W, strain SAP30, stronger effect = lower value
[21] = S. cerevisiae deletion strains, locus YNL153C, strain GIM3, stronger effect = lower value
[22] = S. cerevisiae deletion strains, locus YNL298W, strain CLA4 (second series), stronger effect = lower value
[23] = S. cerevisiae deletion strains, locus YNL322C, strain KRE1, stronger effect = lower value
[24] = S. cerevisiae deletion strains, locus YNR030W, strain Alg12, stronger effect = lower value
[25] = S. cerevisiae deletion strains, locus YOL006C, strain TOP1, stronger effect = lower value
[26] = S. cerevisiae deletion strains, locus YPL055C, strain LGE1, stronger effect = lower value
[27] = S. cerevisiae deletion strains, locus YPL241C, strain CIN2, stronger effect = lower value
[28] = S. cerevisiae deletion strains, locus YPR135W, strain CTF4, stronger effect = lower value
[29] = S. cerevisiae deletion strains, locus YDL134C, strain PPH21, stronger effect = lower value
[30] = S. cerevisiae deletion strains, locus YGR229C, strain SMI1, stronger effect = lower value

Measured: normalized growth

O=C1OC2COC(=O)C2C=C1NC(=O)c1ccc(Cl)cc1 (centres undefined)
active: [1] 0.914 | [2] 0.372 | [3] 0.125 | [4] 0.154 | [6] 0.882 | [7] 0.438 | [8] 0.38 | [9] 0.225 | [10] 0.381 | [11] 0.793 | [12] 0.0733 | [13] 0.913 | [14] 0.422 | [15] 0.506 | [17] 0.436 | [18] 0.82 | [19] 0.143 | [21] 0.329 | [22] 0.698 | [25] 0.72 | [28] 0.627
inactive: [5] 0.939 | [16] 0.836 | [20] 0.921 | S. cerevisiae deletion strains, locus YMR307W, strain GAS1, stronger effect = lower value 0.786 | [23] 0.967 | [24] 0.978 | [26] 0.942 | [27] 0.975

Clc1cc(Cl)c(Cl)c(-n2cccc2)c1Cl
inactive: [5] 0.863 | [15] 0.938 | [19] 0.952 | [20] 0.916 | [21] 0.933 | [23] 0.956
active: [1] 0.855 | [2] 0.914 | [4] 0.893 | [29] 0.826 | [6] 0.763 | [7] 0.813 | [30] 0.752 | [8] 0.178 | [9] 0.8 | [11] 0.887 | [12] 0.707 | [13] 0.622 | [14] 0.304 | [16] 0.41 | [17] 0.216 | [18] 0.691 | [22] 0.641 | [24] 0.631 | [25] 0.395 | [26] 0.785 | [27] 0.701 | [28] 0.543

CCCc1cc(Br)c(-n2cccc2)c(Br)c1
inactive: [1] 0.998 | [2] 0.993 | [4] 1.01 | [5] 1.01 | [6] 1.02 | [7] 0.997 | [8] 1.08 | [9] 0.994 | [10] 0.992 | [11] 1.02 | [12] 0.994 | [14] 1.09 | [15] 0.998 | [16] 1.08 | [17] 1.05 | [18] 1.01 | [19] 0.994 | [20] 0.938 | [21] 1.01 | [22] 1.06 | [23] 0.997 | [24] 1.01 | [25] 1.04 | [26] 1.13 | [27] 1.02 | [28] 1.05 | S. cerevisiae strains, strain wild type, stronger effect = lower value 1.03

Clc1cc(Cl)cc(-n2cccc2)c1
inactive: [1] 1.02 | [2] 0.995 | [3] 1.03 | [4] 1.01 | [29] 0.969 | [5] 1.04 | [6] 0.963 | [7] 1 | [30] 0.98 | [8] 0.975 | [9] 0.989 | [10] 1 | [11] 1.02 | [12] 0.981 | [13] 0.988 | [14] 1.04 | [15] 0.994 | [16] 0.949 | [17] 1.05 | [18] 0.991 | [19] 0.997 | [20] 1.01 | [21] 1.01 | [22] 0.951 | [23] 1 | [24] 0.98 | [25] 0.977 | [26] 0.981 | [27] 0.987 | [28] 0.917
